According to the supplement of paper PMC12636033:
± gives the standard deviation of the averaged measurements. Over roughly 33,000 sequences, “E-score (rank enrichment, -0.5 to 0.5)” has its median near -0.0075; the highest 2% begin near 0.23. For the sample, the highest values were picked, then their nearest neighbours and some sequences at random.

What follows are sequences tested on WT Max(13-93) synthetic (M65Nle) (assay: PBM 8-mer E-score (E-score (rank enrichment, -0.5 to 0.5)); higher = stronger preferential binding).
Procedure: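 Protein binding microarray (universal PBM chip covering all 10-mers in fixed probe flanks) with chemically synthesized human Max(13-93) bHLH-LZ analogs (not full-length Max) bearing noncanonical residues (hArg, Tha, Aib, Nle at 65) and aromatic Cys staples. Read-out per 8-mer (and its reverse complement): E-score (rank-based enrichment, -0.5 to 0.5) and Z-score of median probe intensity.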

| Sequence | PBM 8-mer E-score |
| --- | --- |
| CCATGTGC | 0.389 ± 0.0074 |
| ACAGCATA | 0.00665 ± 0.081 |
| AGTATTTA | 0.186 ± 0.058 |
| ATGCACGC | 0.26 ± 0.026 |
| ACATTTCT | 0.152 ± 0.0081 |
| CATGACAG | 0.0777 ± 0.066 |
| TCGTGTAA | 0.1 ± 0.05 |
| GCCCGAGC | 0.035 ± 0.06 |
| CAGCGTGC | 0.191 ± 0.014 |
| AATGTGTA | 0.167 ± 0.021 |
| ATTTCGTG | 0.0519 ± 0.051 |
| GTCCCGCA | -0.141 ± 0.005 |
| ACTGGTTG | -0.086 ± 0.065 |
| AAGGCGTC | -0.0911 ± 0.022 |
| TATTAGAA | 0.235 ± 0.07 |
| GTATCATA | 0.248 ± 0.1 |
| GGCCTTTA | 0.0556 ± 0.0086 |
| AGCACATC | 0.0162 ± 0.041 |
| AAGAACTA | 0.204 ± 0.045 |
| CCGTTTCG | -0.0232 ± 0.051 |
| CAGAATAG | 0.0142 ± 0.048 |
| GGCTGGCA | -0.311 ± 0.1 |

| Sequence | PBM 8-mer E-score |
| --- | --- |
| ACATGTTC | 0.246 ± 0.016 |
| GACCATGA | -0.0818 ± 0.059 |
| AAGTGGAT | -0.0604 ± 0.074 |
| AGTCTGGG | -0.106 ± 0.13 |
| CCTAATTA | 0.138 ± 0.094 |
| ACACACAT | 0.208 ± 0.024 |
| CTATTTTA | 0.0787 ± 0.12 |
| AAACAGTT | 0.0134 ± 0.022 |
| GACGTAAA | 0.0324 ± 0.088 |
| CAAAAAGC | -0.0124 ± 0.093 |
| AATCCGAT | -0.0748 ± 0.11 |
| GCCCCGAC | -0.0997 ± 0.092 |
| CTGCACGC | 0.167 ± 0.037 |
| ACCATGCA | 0.221 ± 0.0057 |
| GTAACAAA | 0.126 ± 0.0055 |
| ATTCAACA | 0.131 ± 0.1 |
| CATGGAAC | 0.0484 ± 0.039 |
| ATTGAAAC | 0.117 ± 0.092 |
| ATCACATC | 0.065 ± 0.073 |
| CATAACTA | 0.167 ± 0.0044 |
| ACAACACA | 0.23 ± 0.091 |
| GTAATCAC | -0.0619 ± 0.076 |

| Sequence | PBM 8-mer E-score |
| --- | --- |
| ATTGCCTC | 0.0622 ± 0.064 |
| CTTACCGC | -0.13 ± 0.11 |
| CGTTCATC | 0.0464 ± 0.14 |
| AGACAACC | 0.0303 ± 0.033 |
| GGTGGCAC | -0.131 ± 0.071 |
| GATAAAGC | 0.179 ± 0.094 |
| CTATGATA | -0.00697 ± 0.0076 |
| CTAAGGAG | -0.143 ± 0.011 |
| GACAATAC | 0.202 ± 0.02 |
| ACGCCCTC | 0.0691 ± 0.11 |
| GTTTTGTA | 0.248 ± 0.031 |
| CCGACGTA | -0.103 ± 0.022 |
| AAATGTGG | 0.245 ± 0.048 |
| AGTATCTA | 0.253 ± 0.022 |
| ATAACCGA | -0.0219 ± 0.011 |
| ACACGTAC | 0.159 ± 0.044 |
| TGGAGGAA | -0.0087 ± 0.04 |
| CTAACACA | 0.121 ± 0.13 |
| AAACCCTA | 0.253 ± 0.042 |
| AAGAAATA | 0.129 ± 0.0058 |
| CTGAGATA | -0.222 ± 0.091 |
| CACGAGAA | 0.12 ± 0.075 |

| Sequence | PBM 8-mer E-score |
| --- | --- |
| CATCGTGG | -0.0807 ± 0.055 |
| AAACGCGT | 0.0714 ± 0.1 |
| ATTCCGGC | -0.2339 ± 0.0017 |
| CATAACCA | 0.165 ± 0.033 |
| ACGTGGAC | 0.331 ± 0.0084 |
| TACGTAAA | 0.233 ± 0.068 |
| CCGTGTCG | -0.151 ± 0.011 |
| AATAAAAT | 0.144 ± 0.068 |
| CACATATA | 0.301 ± 0.098 |
| CATAATAA | 0.114 ± 0.18 |
| ACACTAGG | -0.0884 ± 0.012 |
| GTATGATA | 0.235 ± 0.0072 |
| AAAAATTT | 0.14 ± 0.091 |
| ATCATGTA | 0.169 ± 0.004 |
| GATGCATA | 0.0327 ± 0.027 |
| AACACGTG | 0.4954 ± 0.001 |
| GTTTAAAC | 0.254 ± 0.0084 |
| ATGACAGG | 0.0387 ± 0.051 |
| CGCATGTA | 0.0311 ± 0.051 |
| AAGAGATC | -0.149 ± 0.086 |
